The source of these data is PubChem BioAssay (NCATS).

Active and inactive are the calls of the source. No rule for the calls is given here.

Assay [1] in a line: Immunotoxin (HA22) sensitization/mitigation study. Vehicle arm (PBS) (AID 1159510).
Assay [2] can be described thus: Immunotoxin (SS1P) sensitization/mitigation study. Vehicle arm (DMEM) (AID 1159513).
Potency is read from the fitted curve at half-maximal effect.

With `C1=CCOCc2cc(ccc2OCCN2CCCC2)Nc2nccc(n2)-c2cccc(c2)OCC1`, the Potency in assay [1] is 3.72 µM (active); in assay [2], 2.64 µM (active).
`CC(C)(C)COc1ccc(-n2cc(C(=O)O)cn2)cc1C#N`: the Potency in assay [1] is 18.7 µM (active). In assay [2], the Potency result was “inactive”.
For `O=C(O)CC/C=C\CC[C@H]1[C@@H](N2CCCCC2)[C@@H](O)C[C@@H]1OCc1ccc(-c2ccccc2)cc1`, the Potency entry in assay [1] and in assay [2] was “inactive” throughout.
Take `C=C1C(=CC=C2CCCC3(C)[C@@H]([C@H](C)C=CC=CC(O)(CC)CC)CC[C@@H]23)C[C@@H](O)C[C@@H]1O` (stereo not given in full): the Potency was 23.5 µM (active) in assay [1] and 20.9 µM (active) in assay [2].
For the compound `O=C(Nc1cc(C(F)(F)F)cc(C(F)(F)F)c1)c1cc(Cl)ccc1O`, the Potency in assay [1] was 0.166 µM (active); in assay [2], 0.0662 µM (active).
In the case of `C=CCc1cccc(/C=N/NC(=O)CN2CCN(Cc3ccccc3)CC2)c1O`, the figures for the Potency in assay [1] and in assay [2] were 4.69 µM (active) and 13.2 µM (active), respectively.
`O=C(O)c1ccc2c(c1)nc(Nc1cccc(Cl)c1)c1ccncc12`: the figures for the Potency in assay [1] and in assay [2] were 5.26 µM (active) and 11.8 µM (active), respectively.
Turning to `c1cc(-c2cnn3cc(-c4ccc(OCCN5CCCCC5)cc4)cnc23)ccn1`, the Potency was 2.64 µM (active) in assay [1] and 16.6 µM (active) in assay [2].
For the compound `CC=C1NC(=O)[C@H]2CSSCCC=C[C@H](CC(=O)N[C@H](C(C)C)C(=O)N2)OC(=O)[C@H](C(C)C)NC1=O`, the Potency was 0.0017 µM (active) in assay [1] and 0.0019 µM (active) in assay [2].
For `CCC(=O)N1CCN(c2ccc(-n3c(=O)ccc4cnc5ccc(-c6cnc7ccccc7c6)cc5c43)cc2C(F)(F)F)CC1` the same measures were 4.18 µM (active) and 0.0209 µM (active).
As for `CCOc1cc2ncc(C#N)c(Nc3ccc(F)c(Cl)c3)c2cc1NC(=O)C=CCN(C)C`, the values for the Potency in assay [1] and in assay [2] were 4.69 µM (active) and 14.8 µM (active), respectively.
`OC[C@H]1O[C@@H](n2cnc3c2NC=NC[C@@H]3O)C[C@H]1O`: the Potency result in assay [1] and in assay [2] was “inactive” throughout.
On to `CC(C)C[C@H](NC(=O)CNC(=O)c1cc(Cl)ccc1Cl)B(O)O`, for which the figures for the Potency in assay [1] and in assay [2] were 0.0187 µM (active) and 0.118 µM (active), respectively.
For the compound `Nc1cc(C(F)(F)F)c(-c2cc(N3CCOCC3)nc(N3CCOCC3)n2)cn1`, the Potency is 1.05 µM (active) in assay [1] and 0.935 µM (active) in assay [2].
For `CN(c1ncccc1CNc1nc(Nc2ccc3c(c2)CC(=O)N3)ncc1C(F)(F)F)S(C)(=O)=O` the same measures were 1.48 µM (active) and 2.96 µM (active).
For `Cn1c(Nc2ccc(C(F)(F)F)cc2)nc2cc(Oc3ccnc(-c4ncc(C(F)(F)F)[nH]4)c3)ccc21`, the Potency in assay [1] is 11.8 µM (active); in assay [2], 23.5 µM (active).
As for `O=c1cc(CN2CCOCC2)occ1OCCCCCSc1ccnc2cc(C(F)(F)F)ccc12`, the Potency in assay [1] was 20.9 µM (active); in assay [2], 5.9 µM (active).
As to `CCOc1cc(N2CCC(O)CC2)ccc1Nc1ncc2c(n1)N(C)c1ccccc1C(=O)N2C`, the Potency in assay [1] was 13.2 µM (active); in assay [2] it was 16.6 µM (active).
For the compound `Cc1cn2c(-c3cn[nH]c3)cnc2c(Nc2ccc(C(=O)N3CCNCC3)cc2F)n1`, the Potency is 18.7 µM (active) in assay [1] and 13.2 µM (active) in assay [2].
As for `CC(C)(C)c1cc(C(=O)O)c(NC(=O)Nc2ccc3[nH]ncc3c2)s1`, the Potency entry in assay [1] and in assay [2] was “inactive” each time.
Take `Cc1ccc(NC(=O)c2ccc(CN3CCN(C)CC3)cc2)cc1Nc1nc(-c2cccnc2)cs1`: the Potency in assay [1] was 20.9 µM (active); in assay [2], 23.5 µM (active).
As to `CNC(=O)c1cc(Oc2ccc(NC(=O)Nc3cc(C(C)(C)C)nn3-c3ccc4ncccc4c3)c(F)c2)ccn1`, the Potency in assay [1] is 6.62 µM (active); in assay [2], 23.5 µM (active).
For `CCOc1cc(C=C2C(=O)N(c3ccccc3)N=C2C)cc(Cl)c1OCC(=O)OC`, the Potency in assay [1] was 18.7 µM (active). Further, the Potency entry in assay [2] is “inactive”.
For `Cc1nc(N)sc1-c1ccnc(Nc2ccc(N3CCOCC3)cc2)n1`, the Potency in assay [1] is 5.9 µM (active); in assay [2] it was 18.7 µM (active).
On to `COCCNCCCn1c(C(=O)CF)c(-c2ccc(C)cc2)c2c(N)ncnc21`, for which the Potency result in assay [1] and in assay [2] was “inactive” each time.
Turning to `CC(C)[C@H](C(=O)Nc1ccc(C(=O)NO)cc1)c1ccccc1`, the Potency is 0.0418 µM (active) in assay [1] and 0.132 µM (active) in assay [2].
The matching figures for `CC1CC(C)C(=O)C(C(O)CC2CC(=O)NC(=O)C2)C1` (stereo not given): 0.054 µM (active) and 0.191 µM (active).
Consider `COc1ncc(-c2ccc3nccc(-c4ccnnc4)c3c2)cc1NS(=O)(=O)c1ccc(F)cc1F`, for which the figures for the Potency in assay [1] and in assay [2] were 0.418 µM (active) and 0.235 µM (active), respectively.
Take `CC(C)[C@]12O[C@H]1[C@@H]1O[C@]13[C@]1(O[C@H]1C[C@H]1C4=C(CC[C@@]13C)C(=O)OC4)[C@@H]2O`: the Potency was 0.0042 µM (active) in assay [1] and 0.0074 µM (active) in assay [2].
For the compound `CC1=C(CO)C(=O)O[C@@H]([C@@H](C)[C@H]2CC[C@H]3[C@@H]4C[C@H]5O[C@]56[C@@H](O)C=CC(=O)[C@]6(C)[C@@H]4CC[C@]23C)C1`, the figures for the Potency in assay [1] and in assay [2] were 0.0743 µM (active) and 3.72 µM (active), respectively.
